Experiments:
Experiment in all cases: SPOT peptide array binding signal intensity (averaged, normalized) (arbitrary units (background-subtracted, floor 0; scale differs between SH3 domains)); higher = stronger binding of the SH3 domain to the peptide
CaNbp2 = biological target: CaNbp2
Protocol: (§1)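 GST-tagged SH3 domains from S. cerevisiae (Sc), A. gossypii (Ag), C. albicans (Ca) and S. pombe (Sp) were incubated at 10 ug/ml overnight at 4 C on cellulose SPOT membranes carrying 292 synthetic 15-mer peptides mined from the S. cerevisiae proteome (cysteines replaced by serines). Binding was detected with anti-GST antibody, HRP secondary and chemiluminescence, quantified with Genespotter, and reported as normalized spot intensities averaged over biological replicates.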

CaRvs167 = biological target: CaRvs167
Protocol: as §1

CaRvs167-3 = biological target: CaRvs167-3
Protocol: as §1

CaSho1 = biological target: CaSho1
Protocol: as §1

CaSla1-D1-D2 = biological target: CaSla1-D1-D2
Protocol: as §1

CaSla1-D3 = biological target: CaSla1-D3
Protocol: as §1

ScAbp1 = biological target: ScAbp1
Protocol: as §1

ScBbc1 = biological target: ScBbc1
Protocol: as §1

ScBem1-D1 = biological target: ScBem1-D1
Protocol: as §1

ScBzz1-D1 = biological target: ScBzz1-D1
Protocol: as §1

ScBzz1-D2 = biological target: ScBzz1-D2
Protocol: as §1

ScCyk3 = biological target: ScCyk3
Protocol: as §1

ScFus1 = biological target: ScFus1
Protocol: as §1

ScHof1 = biological target: ScHof1
Protocol: as §1

ScHse1 = biological target: ScHse1
Protocol: as §1

ScLsb1 = biological target: ScLsb1
Protocol: as §1

ScLsb2 = biological target: ScLsb2
Protocol: as §1

ScLsb3 = biological target: ScLsb3
Protocol: as §1

ScLsb4 = biological target: ScLsb4
Protocol: as §1

ScMyo3 = biological target: ScMyo3
Protocol: as §1

ScMyo5 = biological target: ScMyo5
Protocol: as §1

ScNbp2 = biological target: ScNbp2
Protocol: as §1

ScPex13 = biological target: ScPex13
Protocol: as §1

ScRvs167 = biological target: ScRvs167
Protocol: as §1

ScSho1 = biological target: ScSho1
Protocol: as §1

ScSla1-D1-D2 = biological target: ScSla1-D1-D2
Protocol: as §1

ScSla1-D3 = biological target: ScSla1-D3
Protocol: as §1

SpAbp1-D1 = biological target: SpAbp1-D1
Protocol: as §1

SpBbc1 = biological target: SpBbc1
Protocol: as §1

SpBzz1-D1 = biological target: SpBzz1-D1
Protocol: as §1

SpBzz1-D2 = biological target: SpBzz1-D2
Protocol: as §1

SpCyk3 = biological target: SpCyk3
Protocol: as §1

SpHof1 = biological target: SpHof1
Protocol: as §1

SpHof1-2 = biological target: SpHof1-2
Protocol: as §1

SpHof1-3 = biological target: SpHof1-3
Protocol: as §1

SpHse1 = biological target: SpHse1
Protocol: as §1

SpLsb1 = biological target: SpLsb1
Protocol: as §1

SpLsb4 = biological target: SpLsb4
Protocol: as §1

SpMyo1 = biological target: SpMyo1
Protocol: as §1

SpNbp2 = biological target: SpNbp2
Protocol: as §1

SpPex13 = biological target: SpPex13
Protocol: as §1

SpRvs167 = biological target: SpRvs167
Protocol: as §1

SpSla1-D1-D2 = biological target: SpSla1-D1-D2
Protocol: as §1

SpSla1-D3 = biological target: SpSla1-D3
Protocol: as §1

KLSRGRYGLPLSSRP
SPOT peptide array binding signal intensity (CaNbp2): 110
SPOT peptide array binding signal intensity (CaRvs167): 6.5
SPOT peptide array binding signal intensity (CaRvs167-3): 13.5
SPOT peptide array binding signal intensity (CaSho1): 59.5
SPOT peptide array binding signal intensity (CaSla1-D1-D2): ≤ 0
SPOT peptide array binding signal intensity (CaSla1-D3): 0.25
SPOT peptide array binding signal intensity (ScAbp1): 24
SPOT peptide array binding signal intensity (ScBbc1): 8.5
SPOT peptide array binding signal intensity (ScBem1-D1): 14
SPOT peptide array binding signal intensity (ScBzz1-D1): 21
SPOT peptide array binding signal intensity (ScBzz1-D2): 20
SPOT peptide array binding signal intensity (ScCyk3): 59
SPOT peptide array binding signal intensity (ScFus1): 102
SPOT peptide array binding signal intensity (ScHof1): ≤ 0
SPOT peptide array binding signal intensity (ScHse1): 754
SPOT peptide array binding signal intensity (ScLsb1): 89
SPOT peptide array binding signal intensity (ScLsb2): 7
SPOT peptide array binding signal intensity (ScLsb3): 16
SPOT peptide array binding signal intensity (ScLsb4): 15
SPOT peptide array binding signal intensity (ScMyo3): 6
SPOT peptide array binding signal intensity (ScMyo5): 8.5
SPOT peptide array binding signal intensity (ScNbp2): 86.5
SPOT peptide array binding signal intensity (ScPex13): 7.25
SPOT peptide array binding signal intensity (ScRvs167): 12.8
SPOT peptide array binding signal intensity (ScSho1): 112
SPOT peptide array binding signal intensity (ScSla1-D1-D2): 91.5
SPOT peptide array binding signal intensity (ScSla1-D3): 2
SPOT peptide array binding signal intensity (SpAbp1-D1): 146
SPOT peptide array binding signal intensity (SpBbc1): 2
SPOT peptide array binding signal intensity (SpBzz1-D1): 163
SPOT peptide array binding signal intensity (SpBzz1-D2): ≤ 0
SPOT peptide array binding signal intensity (SpCyk3): 6.5
SPOT peptide array binding signal intensity (SpHof1): 88.8
SPOT peptide array binding signal intensity (SpHof1-2): 10.5
SPOT peptide array binding signal intensity (SpHof1-3): 326
SPOT peptide array binding signal intensity (SpHse1): 150
SPOT peptide array binding signal intensity (SpLsb1): 110
SPOT peptide array binding signal intensity (SpLsb4): 48.5
SPOT peptide array binding signal intensity (SpMyo1): 2
SPOT peptide array binding signal intensity (SpNbp2): 38
SPOT peptide array binding signal intensity (SpPex13): 1
SPOT peptide array binding signal intensity (SpRvs167): 4.33
SPOT peptide array binding signal intensity (SpSla1-D1-D2): ≤ 0
SPOT peptide array binding signal intensity (SpSla1-D3): ≤ 0
